Results taken from PubChem BioAssay (EPA / NIEHS).
Values joined by “and” are separate entries in the source; they are usually repeats but may differ in a detail not shown here. Equal values may be shown once. Some structures have more than one record in an assay (separate samples or runs), and their calls can disagree. Active and inactive are the calls of the source. The calls were made as follows: active = hit-call score of the fitted dose curve at least 0.9, where 1 is the maximum; inactive = score below 0.9.

Read-out: Interleukin-8 (IL8), CXCL8 (gene 3576)
Experiment: BSK_LPS_IL8: BioMAP Diversity Plus: LPS Assay for Interleukin-8 (IL8) Biomarker Activity (AID 2283078)
Settings: primary human HUVEC with PBMC; actives raise or lower the signal
Description: BSK_LPS is a cell-based, multiplexed-readout assay that uses umbilical vein endothelium and peripheral blood mononuclear cells, a human vascular primary cell co-culture, with measurements taken at 24 hours after chemical dosing in a 96-well plate.BSK_LPS_IL8 is an assay component measured in the BSK_LPS assay. It measures IL-8 antibody related to regulation of gene expression using ELISA technology.Data from the assay component BSK_LPS_IL8 was analyzed into 1 assay endpoint. This assay endpoint, BSK_LPS_IL8, was analyzed with bidirectional fitting relative to DMSO as the negative control and baseline of activity. Using a type of binding reporter, gain or loss-of-signal activity can be used to understand changes in the signaling as they relate to the gene CXCL8. Furthermore, this assay endpoint can be referred to as a primary readout, because this assay has produced multiple assay endpoints where this one serves a signaling function. To generalize the intended target to other relatable targets, this assay endpoint is annotated to the cytokine intended target family, where the subfamily is interleukins.
The levels of cell surface (or secreted, indicated by the prefix "s") biomarker endpoints were measured by ELISA. Overt cytotoxicity to cells in confluent adherent cultures (all systems other than the BT system) was assessed by measuring total protein levels using sulforhodamine B (SRB) staining in parallel cultures at the time of biomarker measurements, indicated as SRB endpoints. For proliferation assays for adherent cell types, individual cell types are cultured at sub-confluence and relative cell numbers quantified by SRB staining at time points optimized for each system (48 h: 3C and CASM3C systems; 72 h: BT and HDF3CGF systems; 96 h: SAg system). SRB was performed by staining cells with 0.1% SRB after fixation with 10% TCA and reading wells at 560 nm.Viability and proliferation of PBMC (T cells) was quantified by Alamar Blue reduction for the SAg and BT systems. For PBMC viability (referred to as PBMC Cytotoxicity within the assay endpoint names), cells were plated (75,000/well in a 96-well plate) and then chemical samples added for 1 h before addition of activators, SEB and TSST-1 (20 ng/mL final concentration each). Cells were incubated for 90 h. Then, Alamar Blue (20 uL/well) (Invitrogen, Cat DAL1100) was added for 6 h, and the plates were read with a fluorescence microplate reader at 546/580 nm (excitation/emission). For PBMC proliferation, cells were plated and activated as above but incubated for only 16 h prior to addition of Alamar Blue. Plates were read after 6 h.

SMILES | outcome | AC50
O=C(NC(=O)c1c(F)cccc1F)Nc1cc(Cl)c(OC(F)(F)C(F)F)c(Cl)c1 | inactive | –
c1cc2ccc3cccc4ccc(c1)c2c34 | inactive | –
O=S(=O)(O)C(F)(F)C(F)(F)C(F)(F)C(F)(F)C(F)(F)C(F)(F)F | inactive | 14.6 µM (active) and 43.9 µM (active)
O=C(O)C(F)(F)C(F)(F)C(F)(F)C(F)(F)C(F)(F)C(F)(F)C(F)(F)C(F)(F)F | inactive | 7.33 µM (active) and 50.3 µM (active)
CC1=C2C[C@H]3[C@@H](CC=C4C[C@@H](O)CC[C@@]43C)[C@@H]2CC[C@]12O[C@@H]1C[C@H](C)CN[C@H]1[C@H]2C | inactive | –
ClC(Cl)=C(c1ccc(Cl)cc1)c1ccc(Cl)cc1 | – | 32.1 µM (active)
Sc1ccccc1 | inactive | –
O=C(O)C(F)(F)C(F)(F)C(F)(F)C(F)(F)C(F)(F)C(F)(F)C(F)(F)C(F)(F)C(F)(F)F | inactive | 46.1 µM (active) and 46.7 µM (active)
CN(C)c1nc(=O)n(C2CCCCC2)c(=O)n1C | inactive | –
Clc1ccc(C(Cl)(Cl)Cl)cc1 | inactive | –
ClC1=C(Cl)[C@]2(Cl)[C@@H]3[C@@H](Cl)[C@H]4O[C@H]4[C@@H]3C1(Cl)C2(Cl)Cl | inactive | –
CO/C=C(/C(=O)OC)c1ccccc1COc1cccc(C(F)(F)F)n1 | – | 3.06 µM (active)
CCCCCCCCCc1ccc(O)cc1 | – | 27.6 µM (active)
Cc1ccccc1CO[C@@H]1C[C@@]2(C(C)C)CC[C@]1(C)O2 | inactive | –
O=C(N[C@H]1CN2CCC1CC2)c1cc2ccoc2cn1 | inactive | –
Oc1ccc(Cl)cc1Cl | inactive | –
CCC(C)c1cc([N+](=O)[O-])cc([N+](=O)[O-])c1O (stereo not given) | – | 27.5 µM (active)
O=C(NC(=O)c1cc(F)c(F)cc1Cl)Nc1cc(F)ccc1N1CCC(C(=O)O)CC1 | inactive | –

SMILES | outcome | AC50
Cc1ccccc1[N+](=O)[O-] | inactive | –
O=C(O)C(F)(F)C(F)(F)C(F)(F)C(F)(F)C(F)(F)F | inactive | –
CC(C)C(=O)OCC(C)(C)C(OC(=O)C(C)C)C(C)C (stereo not given) | inactive | –
Oc1c(Cl)c(Cl)c(Cl)c(Cl)c1Cl | inactive | 33.1 µM (active)
C[C@]12CCC(=O)C=C1CC[C@@H]1[C@@H]2CC[C@]2(C)C(=O)CC[C@@H]12 | inactive | –
COc1ccc(O)c(C(C)(C)C)c1 | inactive | –
Cc1ccccc1O | inactive | –
CCCCCCCCOC(=O)c1ccccc1C(=O)OCCCCCCCC | inactive | –
CC(C)(c1ccccc1)c1ccc(O)cc1 | – | 35.3 µM (active)
CCC(C)(CC)c1cc(NC(=O)c2c(OC)cccc2OC)on1 | inactive | –
Cc1cccc([N+](=O)[O-])c1 | inactive | –
CCCN(CCC)N=O | inactive | –
CCCCCCOC(=O)c1ccccc1C(=O)OCCCCCC | – | 20 µM (active)
C1CC2OC2CC1C1CO1 (stereo not given) | inactive | –
c1ccc(-c2ccccc2)cc1 | inactive | –
CCOC(=O)C(O)(c1ccc(Cl)cc1)c1ccc(Cl)cc1 | – | 35.2 µM (active)
CC(c1ccc(O)cc1)(c1ccc(O)cc1)c1ccc(O)cc1 | inactive | –
CCC(=O)O[C@H]1CC[C@H]2[C@@H]3CCC4=CC(=O)CC[C@]4(C)[C@H]3CC[C@]12C | – | 26.5 µM (active)
